Values without a mark were called inactive. Active and inactive are the calls of the source.
test: forskolin-driven CRE-LacZ activity in PC12 – cell-based, CRE-LacZ reporter, forskolin-stimulated, primary screen (AID 1146); conditions: luminescence, 4.5 h, higher = more signal, called active from +8 up or from −8 down;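 further: PC12 cells with 6xCRE LacZ reporter stimulated by forskolin 10 µM; beta-galactosidase reporter signal reflecting CREB driven transcription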

Compound | z-score
CC(=O)OC[C@H]1O[C@@H](ON=C(C)C)[C@H](OC(C)=O)[C@@H](OC(C)=O)[C@@H]1OC(C)=O | 0.101
CC(C)=CCCC(C)=CCON=C1[C@H]2CCn3c(=O)n(-c4ccccc4)c(=O)n3[C@H]2[C@H](O)[C@@H]2O[C@H]12 | -0.271
COC(=O)CC=C[C@@H](C)[C@@H](C=NOC[C@@H](C)[C@H](OCc1ccccc1)C(C)C)OC | 0.0112
CCOC(=O)CCN1C(=O)[C@H]2[C@H]3[C@H](O)[C@H](O)CC(=NO[C@@H]4O[C@H](CO)[C@@H](O)[C@H](O)[C@H]4O)[C@@H]3CC[C@H]2C1=O | 1.17
COC(=O)[C@H](C)NC(=O)CCC1CC(OC(=O)NCc2ccc3c(c2)OCO3)CC2(CCCC(COC(=O)NCCc3ccc(Cl)cc3)O2)O1 (stereo partly specified) | 0.336
CC(CCN1CCCc2nc(C)c(C)cc21)=NOC[C@@H](O)COCc1ccco1 | -0.175
CC(CCN1CCCCc2nc(C)c(C)cc21)=NO[C@@H](C)c1cc(-c2c(C)cc(C)cc2C)no1 | 1.02
C[C@H]1CC[C@@H](C(=O)O)N[C@@H]1c1ccc(C#Cc2ccccc2)cc1 | -1.58
COc1ccc(O[C@H]2C=C[C@@H](c3ccccc3)O[C@@H]2COC(=O)NCc2cccc3ccccc23)cc1 | 1.56
CC(C)CON=C1C[C@@H](O)[C@@H](O)[C@@H]2[C@@H]3C(=O)N(C(C)(C)C)C(=O)[C@@H]3CC[C@@H]12 | 0.549
CC(C)CON=C1[C@H]2CCn3c(=O)n(C)c(=O)n3[C@H]2[C@H](O)[C@@H]2O[C@H]12 | -0.28
CCOC(=O)CCN1C(=O)[C@H]2[C@H]3[C@H](O)[C@H](O)CC(=O)[C@@H]3CC[C@H]2C1=O | -0.671
CC1(C)O[C@H]2OC([C@H](O)CON3C(=O)c4ccccc4C3=O)[C@H](O)[C@H]2O1 (stereo partly specified) | 0.266
COc1cccc([C@H](O)Cn2cc(-c3ccc(CON=C(C)C)cc3)nn2)c1 | -0.222
COCC#Cc1ccc([C@@H]2N[C@H](C(=O)O)CC[C@H]2C)cc1 | -1.56
O=C1C[C@H](c2ccccc2)[C@H](c2ccc(Br)cc2)O1 | -0.0385
CCCNC(=O)OC[C@H]1O[C@H](CCON=C[C@@H](NS(=O)(=O)c2ccc(C)cc2)[C@H](C)C=CCC(=O)OC)C=C[C@@H]1Oc1ccc(OC)cc1 | 0.26
CCOC(=O)[C@H](Cc1ccccc1)NC(=O)CCC1CC(OC(=O)NCCc2ccc(F)cc2)CC2(CCCC(COC(=O)NCCOc3ccccc3)O2)O1 (stereo partly specified) | 0.327

Compound | z-score
C=CC[C@@H]1C=C[C@H](Oc2ccc(C)cc2)[C@@H](COC(=O)NCc2cccc3ccccc23)O1 | -0.868
O=C1C2=CC[C@H]3C(=O)N(C[C@@H]4CCCO4)C(=O)[C@H]3[C@H]2[C@H](O)[C@@H]2O[C@H]12 | 21.2 (active)
CSCC[C@@H]1NC(=O)CC=C[C@@H](C)COC(=O)[C@H](C)COC1=O | -0.925
COC(=O)[C@H](Cc1ccccc1)NC(=O)[C@@H](C)CO | 0.563
O=C1[C@H]2[C@H]3[C@H](O)[C@H](O)CC(=NOCc4ccccc4)[C@@H]3CC[C@H]2C(=O)N1c1cccc(Oc2ccccc2)c1 | 0.0169
CC(C)C(=O)N[C@H]1CCCN1C(=O)C=Cc1ccccc1 | -0.135
CCN1C(=O)[C@H]2[C@H]3[C@H](O)[C@H](O)CC(=NOCC(C)C)[C@H]3CC[C@H]2C1=O | 0.13
C#CCCCON=C1[C@H]2CCn3c(=O)n(Cc4cc5c(cc4Cl)OCO5)c(=O)n3[C@H]2[C@H](O)[C@@H]2O[C@H]12 | 0.959
COC(=O)[C@H](C)NC(=O)CCC1CC(OC(=O)NCc2cccc3ccccc23)CC2(CCCC(COC(=O)NCCOc3ccccc3)O2)O1 (stereo partly specified) | 0.222
CO[C@H]1COC(=O)CC=C[C@@H](C)COC(=O)[C@H]2CCCN2C(=O)CC=C[C@H]1C | -1.05
O=C1C[C@@H](O)[C@@H](O)[C@@H]2[C@@H]3C(=O)N(C4CCCCC4)C(=O)[C@@H]3CC[C@@H]12 | -0.393
CN1CCc2nc(-c3ccccc3)c(-c3ccccc3)cc2C1 | 0.0655
CC(CCC(=O)OC[C@H]1O[C@H](C#Cc2ccccc2)C=C[C@@H]1Oc1ccc(C)cc1)=NOC(C)CN1CCCCc2nc(C)c(C)cc21 (stereo partly specified) | 1.1
CO[C@@H]1C=CCC(=O)N[C@@H](C)C(=O)OC[C@@H](OC)[C@H](C)C=CCC(=O)OC[C@H]1C | -0.384
CO[C@@H]1[C@H](O)CO[C@H]1C=Cc1ccccc1 | -0.43
CO[C@H]1COC(=O)[C@H](CCSC)NC(=O)CC=C[C@@H](C)[C@H](OC)COC(=O)[C@@H](OCc2ccccc2)C=C[C@@H]1C | 0.74
COc1ccc(OC[C@H]2CN3[C@@H](CC[C@@H](C)[C@@H]3c3ccc(Br)cc3)C(=O)O2)cc1 | -0.165
COc1ccc(O[C@H]2C=C[C@@H](c3ccccc3)O[C@@H]2CO)cc1 | -0.265

From PubChem BioAssay
